Laboratory results reported in PubChem BioAssay (Tox21).
“And” between values parts separate entries of the source, which are not always exact repeats. Equal entries are not always repeated. Results filed as inconclusive are left out. A call without a number means that no potency is given here. Some compounds were tested as several samples or in several runs, with calls that do not always agree. The source made the active and inactive calls. Unless noted, calls follow the shape of the dose curve; as a rule, active = well fitted curve in the direction sought with a large enough effect in the repeat runs; inconclusive = weak or mixed curves; inactive = no such curve, though single readings can be large; an effect the other way counts as inactive or inconclusive.

Experiments:
[1] = qHTS assay for small molecule agonists of the p53 signaling pathway - cell viability (AID 651633; calls by dose curve; also: nearly all actives have a fitted effect of over 30% in size; also: potency is read from the fitted curve at half-maximal effect)
In short: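 p53RE-bla cells, seeded at 4,000 per well and rested 5 h at 37 C/5% CO2, received compounds in DMSO for 16 h at 37 C. CellTiter-Glo was then added, and luminescence was read after 30 min at room temperature to gauge cytotoxicity.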

[2] = qHTS assay for small molecules that induce genotoxicity in human embryonic kidney cells expressing luciferase-tagged ATAD5 - cell viability (AID 651634; calls by dose curve; also: nearly all actives have a fitted effect of over 25% in size; also: potency is read from the fitted curve at half-maximal effect)
In short: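 HEK293T cells expressing luciferase-tagged ATAD5 were exposed to compound or DMSO for 15.5 hr at 37C, 5% CO2. Viability was then read as live-cell protease activity by CellTiter-Fluor fluorescence after 30 min at 37C.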

[3] = qHTS assay to test for compound auto fluorescence at 590 nm (red) in HepG2 cells (AID 720674)
In short: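 Rose Bengal sodium served as the red fluorophore standard. HepG2 monolayers (overnight attachment, MEM with 10% FBS) were exposed to test compounds for 1 hr at 37 C and read at Ex 540/Em 590 nm.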

[4] = qHTS assay to test for compound auto fluorescence at 460 nm (blue) in HEK293 cells (AID 720678)
In short: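 HEK293 cells (2,000/well, medium with 10% dialyzed FBS) attached 4-5 hr, then exposed to compound overnight at 37C, 5% CO2. Blue fluorescence read at 405/460 nm, with triamterene as reference fluorophore.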

[5] = qHTS assay to test for compound auto fluorescence at 590 nm (red) in HEK293 cells (AID 720679)
In short: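 HEK293 cells (2,000/well, 10% dialyzed FBS) attached 4-5 hr, then dosed with compound or DMSO and incubated overnight at 37C, 5% CO2. Red fluorescence read at 540/590 nm, Rose Bengal sodium as reference fluorophore.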

[6] = qHTS assay to test for compound auto fluorescence at 460 nm (blue) in HEK293 cell free culture (AID 720681)
In short: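 Test compounds were pinned into cell-free culture medium (DMEM with 10% FBS) and fluorescence was read directly at Ex/Em 405/460 nm. Signals were expressed as fluorescence equivalents of triamterene, with DMSO vehicle as control.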

[7] = qHTS assay to test for compound auto fluorescence at 535 nm (green) in HEK293 cell free culture (AID 720682); also: potency is read from the fitted curve at half-maximal effect
In short: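 Using fluorescein as calibrant, autofluorescence was quantified at 485/535 nm in cell-free DMEM containing 10% FBS after pintool addition of compound or vehicle.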

[8] = qHTS assay to test for compound auto fluorescence at 590 nm (red) in HEK293 cell free culture (AID 720683)
In short: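 Tox21 10K library compounds were pinned into cell-free DMEM with 10% FBS and fluorescence was read at excitation 540 nm. Activity is expressed as Rose Bengal sodium equivalency.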

[9] = qHTS assay to test for compound auto fluorescence at 460 nm (blue) in HepG2 cell free culture (AID 720685)
In short: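 Compound (23 nL) or DMSO pinned into cell-free MEM with 10% FBS; blue fluorescence read at 405/460 nm excitation/emission, expressed as auto-fluorescence equivalency to triamterene.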

[10] = qHTS assay to test for compound auto fluorescence at 535 nm (green) in HepG2 cell free culture (AID 720686); also: potency is read from the fitted curve at half-maximal effect
[11] = qHTS assay to test for compound auto fluorescence at 460 nm (blue) in HepG2 cells (AID 720687)
In short: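 Cells (2,000/well in MEM with 10% FBS) attached overnight at 37 C, then were exposed to compound or DMSO for 1 hr at 37 C, 5% CO2. Fluorescence read at Ex/Em 405/460 nm, expressed as triamterene-equivalent signal.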

[12] = qHTS assay to identify small molecule antagonists of the glucocorticoid receptor (GR) signaling pathway - cell viability counter screen (AID 720693); also: nearly all actives have a fitted effect of over 55% in size; also: potency is read from the fitted curve at half-maximal effect
[13] = qHTS assay to identify small molecule antagonists of the androgen receptor (AR) signaling pathway - cell viability counter screen (AID 743033; also: nearly all actives have a fitted effect of over 45% in size; also: potency is read from the fitted curve at half-maximal effect)
[14] = qHTS assay to identify small molecule antagonists of the androgen receptor (AR) signaling pathway using the MDA cell line - cell viability counter screen (AID 743041; also: nearly all actives have a fitted effect of over 45% in size)
In short: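 MDA-kb2 AR-luc human breast carcinoma cells (MMTV-luciferase, AR/GR responsive) were treated with compounds plus R1881 agonist for 16 h at 37 °C. Viability was read as CellTiter-Fluor fluorescence in the same wells as the reporter assay.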

[15] = qHTS assay to identify small molecule antagonists of the estrogen receptor alpha (ER-alpha) signaling pathway - cell viability counter screen (AID 743074; calls by dose curve;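 also: HEK293 cells carrying ER-alpha-UAS-bla reporter stimulated with 17beta-estradiol; nearly all actives have a fitted effect of over 45% in size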; also: potency is read from the fitted curve at half-maximal effect)
Aromatase (Homo sapiens) = Aromatase (Homo sapiens) (UniProt P11511); experiment: qHTS assay to identify aromatase inhibitors (AID 743083); also: series mostly up to about 70 µM; nearly all actives have a fitted effect of over 55% in size
[16] = qHTS assay to identify aromatase inhibitors - cell viability counter screen (AID 743084);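 also: cells stimulated with testosterone during compound exposure; nearly all actives have a fitted effect of over 55% in size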; also: potency is read from the fitted curve at half-maximal effect
[17] = qHTS assay to identify small molecule that activate the aryl hydrocarbon receptor (AhR) signaling pathway - cell viability counter screen (AID 743086); also: nearly all actives have a fitted effect of over 45% in size; also: potency is read from the fitted curve at half-maximal effect
In short: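 HepG2-AhR-luc (HG2L7.5c1) cells, 4000/well, were preincubated 5 h at 37C, exposed to compound in qHTS format for 24 hr at 37C, then given CellTiter-Fluor for 30 min; viability was read as fluorescence in the reporter wells.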

[18] = qHTS assay to identify small molecule phospholipidosis (PLD) inducers (AID 1259344; active = well fitted curve in the direction sought with a large enough effect; an effect the other way counts as inactive or inconclusive)
In short: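 HepG2 cells on collagen I, attached 4 h at 37 C, were co-treated with compound and LipidTOX Red dye for 24 h at 37 C, then fixed with paraformaldehyde plus Hoechst 33342 and imaged by high-content microscopy for phospholipid accumulation.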

[19] = qHTS assay to test for compound auto fluorescence at 590 nm (red) in HepG2 cell free culture (AID 720684)
In short: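 Red fluorescence (540 nm excitation, 590 nm emission) was measured after compound transfer into cell-free MEM supplemented with 10% FBS. Values are equivalencies against Rose Bengal sodium.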
Tags tell the direction and shape of the fitted curve or compound fluorescence and quenching.

Sequence of Aromatase (Homo sapiens) (P11511 whole entry, looked up): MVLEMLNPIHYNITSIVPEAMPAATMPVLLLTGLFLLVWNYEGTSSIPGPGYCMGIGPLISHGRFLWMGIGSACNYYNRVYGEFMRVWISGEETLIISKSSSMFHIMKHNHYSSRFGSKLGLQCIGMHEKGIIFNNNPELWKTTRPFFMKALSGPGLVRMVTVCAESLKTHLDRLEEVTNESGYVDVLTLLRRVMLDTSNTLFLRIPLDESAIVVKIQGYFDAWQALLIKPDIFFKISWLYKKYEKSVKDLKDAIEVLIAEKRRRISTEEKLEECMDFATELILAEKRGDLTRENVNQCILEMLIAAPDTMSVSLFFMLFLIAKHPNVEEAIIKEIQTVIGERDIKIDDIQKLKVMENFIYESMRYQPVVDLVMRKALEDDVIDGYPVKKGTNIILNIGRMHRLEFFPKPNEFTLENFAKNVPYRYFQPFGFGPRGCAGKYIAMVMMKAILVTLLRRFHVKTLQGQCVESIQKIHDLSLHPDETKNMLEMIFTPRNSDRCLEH

Row | Compound | Potency [1] | Potency [2] | outcome [3] | Potency [4] | outcome [5] | Potency [6] | Potency [7] | outcome [8] | Potency [9] | Potency [10] | Potency [11] | Potency [12] | Potency [13] | Potency [14] | Potency [15] | Potency (Aromatase (Homo sapiens)) | Potency [16] | Potency [17] | Potency [18] | outcome [19]
1 | [S]=[Sb](=[S])[S][Sb](=[S])=[S] | inactive | inactive | inactive | inactive | inactive | inactive | inactive | inactive | inactive | inactive | inactive | inactive | inactive | inactive | inactive | inactive | inactive | inactive | inactive | –
2 | COc1cc([C@@H]2c3cc4c(cc3[C@@H](O)[C@H]3COC(=O)[C@H]23)OCO4)cc(OC)c1O | inactive | 298 nM (active) | inactive | inactive | inactive | inactive | inactive | inactive | inactive | inactive | inactive | inactive | – | – | inactive | inactive | inactive | 29800 nM (active) | inactive | inactive
3 | CC(=O)O[C@H]1CC[C@H]2[C@@H]3CCC4=CC(=O)CCC4=C3C=C[C@]12C | inactive | inactive | inactive | inactive | inactive | inactive | inactive | inactive | inactive | inactive | inactive | – | inactive | inactive | – | inactive | inactive | inactive | inactive | inactive
4 | O=C1OC2(c3cc(Br)c(O)cc3Oc3c2cc(Br)c(O)[c]3[Hg])c2ccccc21 (stereo not drawn) | inactive | inactive | – | inactive | – | inactive | 10000 nM [fluorescent] (active) | – | inactive | 10000 nM [fluorescent] (active) | inactive | inactive | inactive | inactive | inactive | inactive | inactive | inactive | inactive | –
5 | Cc1ccccc1-n1c(C)nc2ccccc2c1=O | inactive | inactive | inactive | inactive | inactive | inactive | inactive | inactive | inactive | inactive | inactive | inactive | inactive | inactive | inactive | inactive | inactive and 24.1 µM (active) | inactive and 24.1 µM (active) | inactive | inactive
6 | O=C(NC(=O)c1c(F)cccc1F)Nc1ccc(Cl)c(Oc2ncc(C(F)(F)F)cc2Cl)c1 | – | inactive | inactive | inactive | inactive | inactive | inactive | inactive | inactive | inactive | inactive | inactive | inactive | inactive | inactive | inactive | inactive | inactive | inactive | inactive
7 | O=C(OCCN1CCCCC1)C(O)(c1ccccc1)c1ccccc1 | inactive | inactive | inactive | inactive | inactive | inactive | inactive | inactive | inactive | inactive | inactive | inactive | inactive | inactive | inactive | inactive | inactive | inactive | inactive | inactive
8 | CCCCC[C@@H](O)C1C(=O)OC(C)[C@H](O)/C=C/C=C/C=C/C=C/C=C(\C)C(O)C(O)C(O)C[C@H](O)C[C@H](O)C[C@H](O)C[C@H](O)C[C@@H]1O (stereo partly drawn) | inactive | inactive | inactive | inactive | inactive | inactive | inactive | inactive | inactive | inactive | – | inactive | inactive | inactive | inactive | inactive | inactive | inactive | inactive | inactive
9 | C[C@]12CC[C@H](O)C[C@H]1CC[C@@H]1[C@@H]2CC[C@]2(C)[C@@H](c3ccc(=O)oc3)C[C@H]3O[C@]132 | 750 nM (active) | 2110 nM (active) | – | inactive | inactive | inactive | inactive | inactive | inactive | inactive | inactive | 2680 nM (active) | 1340 nM (active) | – | 1340 nM (active) | inactive | inactive | inactive | inactive | –
10 | CC(=O)O[C@H]1C[C@H](O[C@H]2[C@@H](O)C[C@H](O[C@H]3[C@@H](O)C[C@H](OC4CC[C@@]5(C)[C@H](CC[C@@H]6[C@@H]5CC[C@]5(C)[C@@H](C7=CC(=O)OC7)CC[C@]65O)C4)O[C@@H]3C)O[C@@H]2C)O[C@H](C)[C@H]1O[C@@H]1O[C@H](CO)[C@@H](O)[C@H](O)[C@H]1O (stereo partly drawn) | 47.3 nM (active) | 298 nM (active) | inactive | inactive | inactive | inactive | inactive | inactive | inactive | inactive | inactive | 756 nM (active) | 107 nM (active) | – | 67.4 nM (active) | inactive | inactive | inactive | inactive | inactive
11 | CCC(N)Cc1c[nH]c2ccccc12 (stereo not drawn) | inactive | inactive | inactive | inactive | inactive | inactive | inactive | inactive | inactive | inactive | – | inactive | inactive | inactive | inactive | inactive | inactive | inactive | inactive | inactive
12 | CC(=O)[C@H]1CC[C@H]2[C@@H]3CC[C@@H]4C[C@H](O)CC[C@]4(C)[C@H]3CC[C@]12C | – | inactive | inactive | inactive | inactive | inactive | inactive | inactive | inactive | inactive | – | inactive | inactive | inactive | inactive | inactive | inactive | inactive | inactive | inactive
13 | CCc1cc(OC)c(C[C@@H](C)N)cc1OC | inactive | inactive | – | inactive | inactive | inactive | inactive | inactive | inactive | inactive | inactive | inactive | inactive | – | inactive | inactive | inactive | – | inactive | inactive
14 | O=C(O)CCCO | inactive | inactive | inactive | inactive | inactive | inactive | inactive | inactive | inactive | inactive | inactive | inactive | inactive | inactive | inactive | inactive | inactive | inactive | inactive | –
